Assay outcomes (PubChem BioAssay)
CYP2C9 inh: blockers of cytochrome P450 2C9 activity – biochemical, luminescence, ADME assay, primary screen. P11712. CYP2C9 Supersomes, luciferin-H conversion. inhibition, % at 5 µM. hit rate 20% among 96,000;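 active means blocking of liver enzyme CYP2C9 beyond about 50% at 5 µM, limit read from the data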
Target sequence (P11712 whole entry, looked up): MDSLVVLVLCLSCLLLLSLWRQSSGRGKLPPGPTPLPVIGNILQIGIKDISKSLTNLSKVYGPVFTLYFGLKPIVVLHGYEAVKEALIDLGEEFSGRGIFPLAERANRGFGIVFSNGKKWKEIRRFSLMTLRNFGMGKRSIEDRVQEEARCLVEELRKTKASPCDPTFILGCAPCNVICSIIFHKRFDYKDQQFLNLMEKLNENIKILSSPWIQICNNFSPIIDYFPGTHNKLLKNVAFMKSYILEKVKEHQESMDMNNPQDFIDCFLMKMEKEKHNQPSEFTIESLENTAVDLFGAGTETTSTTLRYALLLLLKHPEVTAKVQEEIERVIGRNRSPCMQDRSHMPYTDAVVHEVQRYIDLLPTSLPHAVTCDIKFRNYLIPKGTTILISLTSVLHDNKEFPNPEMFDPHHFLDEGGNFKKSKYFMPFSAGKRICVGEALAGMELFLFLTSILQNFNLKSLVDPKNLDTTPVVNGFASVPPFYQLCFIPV
sEH inhibitor: soluble epoxide hydrolase inhibitors, primary screen, biochemical, human sEH; recombinant human sEH enzymatic activity assay; inhibition, % at 2 µM; hit rate 0.34% among 91,000; in the data active means inhibition above about 80%
sEH act: soluble epoxide hydrolase activators, primary screen, biochemical, human sEH | AID 717, 2007 | purified human sEH enzymatic activity, activator screen | activation, % at 2 µM | hit rate 0.04% among 91,000; in the data active means activation above about 37%
CYP2C19 inhib: blockers of cytochrome P450 2C19 activity – biochemical, luminescence, ADME assay, primary screen; P33261; CYP2C19 Supersomes, luciferin-H EGE luminescence, 30 min; hit rate 21% among 96,000; AID 778, 2007; inhibition, % at 5 µM;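 active means CYP2C19 inhibition above a set limit at 5 µM in the primary screen, cut at about 50% in these data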;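 further: plate controls were negative control wells for no effect and 2.5 mM tranylcypromine positive control for full effect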
CYP2C9 activ: human CYP2C9 activators, primary screen, biochemical, luminescence. recombinant CYP2C9, luciferin-H conversion; active compounds read high; factor 1 = untreated enzyme, 0 = blocked. activation factor at 5 µM. hit rate 1.4% among 96,000. AID 1024, 2008;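 active means activation factor of 2 or more for CYP2C9 at a 5 µM dose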;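 further: 0 = sulfaphenazole-blocked wells and 1 = vehicle-only wells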
CYP2C19 activ: human CYP2C19 activators, primary screen, biochemical, luminescence; Cytochrome P450 2C19 (Homo sapiens), P33261; recombinant CYP2C19, luciferin-H EGE luminescence; active compounds read high; 0 = fully inhibited enzyme, 1 = untreated enzyme; activation factor at 5 µM; 96,000 tested, under 10 active;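 active means activation factor of at least 2 at 5 µM in the primary screen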;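 further: 0 = wells with 2.5 mM tranylcypromine and 1 = vehicle-only wells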
Numbers without * were called inactive; . = not tested or not shown. Hits are enriched below; roughly 27% of the tested compounds scored in any of these assays.

SMILES | CYP2C9 inh | sEH inhibitor | sEH act | CYP2C19 inhib | CYP2C9 activ | CYP2C19 activ
CCOC(=O)CNC(=O)CN1C(=O)CCS(=O)(=O)c2ccccc21 | . | 4 | -2 | . | . | .
CCc1nc2ccccc2c(C(=O)OC2CCOC2=O)c1C (stereo unspecified) | -5 | 1 | 1 | 52* | 1.1 | 0.5
COc1ccc(CCN2C(=O)CC(NCc3ccc4c(c3)OCO4)C2=O)cc1OC (stereo unspecified) | 20 | -1 | 1 | 33 | 0.8 | 0.7
CCN(Cc1ccccc1)C(=O)COC(=O)c1n[nH]c2ccccc12 | 4 | 5 | -6 | 45 | 1 | 0.5
O=S(=O)(c1ccc(F)c2ccccc12)N1CCCCC1 | -367 | 1 | -1 | 21 | 4.7* | 0.8
O=C(COC(=O)C1CC(=O)N(c2ccc3c(c2)OCCO3)C1)NC1CCCc2ccccc21 (stereo unspecified) | 21 | 10 | -11 | 4 | 0.8 | 1
CCN(CC)CCCNC(=O)c1sc2nc(-c3ccc(F)cc3)cn2c1C | -4 | 5 | -4 | -6 | 1 | 1.1
Cc1cnc(NC(=O)COc2cccc3c2OC(C)(C)C3)s1 | 24 | 8 | -9 | 12 | 0.8 | 0.9
CCOC(=O)c1ccc(NCc2nc3ccccc3[nH]2)cc1 | 65* | 10 | -10 | 15 | 0.3 | 0.9
Cc1cc(=O)n2nc(N3CCCC(C(=O)N4CCc5ccccc54)C3)sc2n1 (stereo unspecified) | 58* | -7 | 6 | 21 | 0.4 | 0.8
Cc1ccc(S(=O)(=O)N(CC(=O)N2CCC(C)CC2)c2cccc(C)c2)cc1 | 86* | -2 | 1 | 82* | 0.1 | 0.2
Cc1ccc(CSc2nc3c(c(=O)[nH]2)CCC3)cc1 | 56* | 5 | -3 | 12 | 0.4 | 0.9
Cc1ccnc(SCc2nc3ccccc3s2)n1 | 26 | 9 | -8 | 92* | 0.7 | 0.1
CN(C)c1ccnc(SCc2ccccc2Cl)c1C#N | -4 | -10 | 8 | 70* | 1 | 0.3
CC(=O)Nc1ccc(S(=O)(=O)NCCSCc2c(Cl)cccc2Cl)cc1 | 77* | -2 | 1 | 73* | 0.2 | 0.3
CCCn1c(SCC(=O)NC(C)C23CC4CC(CC(C4)C2)C3)n[nH]c1=O (stereo unspecified) | -12 | 21 | -19 | 0 | 1.1 | 1
CCS(=O)(=O)N1CCN(c2c(Cl)cccc2[N+](=O)[O-])CC1 | 40 | -14 | 12 | 52* | 0.6 | 0.5
COC(=O)c1sccc1NC(=O)c1cc(-c2ccc(C)cc2C)nc2ccccc12 | 59* | -6 | 9 | 12 | 0.4 | 0.9
CC(=O)COc1ncn(-c2ccccc2)n1 | 4 | -10 | 11 | -8 | 1 | 1.1
Cc1c(C(=O)OC(C)C)sc(NC(=O)C2CCCO2)c1C(=O)OC(C)C (stereo unspecified) | 76* | -4 | 7 | 69* | 0.2 | 0.3
COc1ccc(N(CC(=O)Nc2ccc3c(c2)OCO3)S(=O)(=O)c2c(C)nn(C)c2C)cc1 | 79* | 23 | -23 | 32 | 0.2 | 0.7
COc1cccc(-c2csc(N3CCN(C(=O)C4CCCCC4)CC3)n2)c1 | 58* | . | . | 77* | 0.4 | 0.2
CCOC(=O)C1CCN(Cc2oc(CO)cc(=O)c2O)CC1 | 5 | 4 | -7 | 14 | 1 | 0.9
CCOC(=O)c1c(C)cc(C)n2c1nc1ccccc12 | -24 | 10 | -9 | -18 | 1.2 | 1.2
COC(=O)CSc1ccc(-c2nc3ccc(C)cc3[nH]2)cn1 | 18 | 57 | -58 | 13 | 0.8 | 0.9
SMILES | CYP2C9 inh | sEH inhibitor | sEH act | CYP2C19 inhib | CYP2C9 activ | CYP2C19 activ
CCC(CC)C(=O)Nc1ccc(Cl)c(Cl)c1 | 38 | 0 | 1 | 67* | 0.6 | 0.3
COc1ccccc1NC(=O)C(CC=C(Cl)Cl)C(C)=O (stereo unspecified) | 11 | -9 | 13 | 37 | 0.9 | 0.6
CCOc1ccccc1N1CC(C(=O)N2CCc3ccccc32)CC1=O (stereo unspecified) | 15 | -2 | 5 | 5 | 0.9 | 0.9
O=C(O)CCC(=O)Nc1ccc(F)cc1 | 48 | -12 | 9 | 34 | 0.5 | 0.7
O=[N+]([O-])c1cccc(S(=O)(=O)N2CCC(c3nc(-c4ccncc4)no3)CC2)c1 | 60* | 7 | -7 | 38 | 0.4 | 0.6
CCCCCCn1c(CN2CCCCC2C)nc2c1c(=O)n(C)c(=O)n2C (stereo unspecified) | . | -3 | 6 | . | . | .
Cc1ccc(C2(c3ccc(C)cc3)CC2C(=O)Nc2ccc([N+](=O)[O-])cc2O)cc1 (stereo unspecified) | 75* | 0 | 0 | 20 | 0.2 | 0.8
CCOc1ccc(CNC(=O)CCCOc2cc(=O)n(C)c3ccccc23)cc1 | 78* | 48 | -48 | 69* | 0.2 | 0.3
CCc1nc(SCCO)c2oc3ccccc3c2n1 | 66* | 8 | -7 | 51* | 0.3 | 0.5
O=C(CN(Cc1ccco1)C(=O)CNS(=O)(=O)c1ccc(Cl)cc1)NCc1ccc(F)cc1 | . | 8 | -8 | . | . | .
CCOC(=O)NC(=O)CSc1nnc(C)s1 | 7 | 13 | -10 | -1 | 0.9 | 1
CCC12CN(S(=O)(=O)c3ccc(C)cc3)CC(CC)(CN(S(=O)(=O)c3ccc(C)cc3)C1)C2=O | 38 | -6 | 8 | 43 | 0.6 | 0.6
COc1ccc(C(CNC(=O)c2ccccc2C)N2CCCC2)cc1 (stereo unspecified) | 13 | 0 | -1 | 22 | 0.9 | 0.8
O=C(OCCN1CCCCC1)c1ccccc1Cl | 1 | -18 | 17 | 60* | 1 | 0.4
COc1cccc(-c2ccc(=O)n(CC(=O)Nc3ccc(C(=O)N4CCCC4)cc3)n2)c1 | 36 | -10 | 12 | 55* | 0.6 | 0.5
Cn1c(=O)c2c(n(C)c1=O)=NC1(CCCCC1)ON=2 | 14 | -6 | 7 | 23 | 0.9 | 0.8
COc1ccccc1NC(=O)C/C(N)=N/O | -8 | 3 | 0 | 4 | 1.1 | 1
O=C(COc1cccc2ccccc12)NNC(=O)[C@@H]1CCCC[C@@H]1C(=O)O | -72 | 0 | 2 | 33 | 1.7 | 0.7
CN1CC(=O)N(CC(=O)Nc2ccc(F)cc2)c2ccccc2C1=O | 4 | 0 | -2 | 4 | 1 | 1
O=C(Cn1cc(C(=S)N2CCOCC2)c2ccccc21)N1CCOCC1 | 1 | 7 | -8 | -10 | 1 | 1.1
